SMN2 splice enh – qHTS Assay for Enhancers of SMN2 Splice Variant Expression; HEK293 SMN2-luciferase splicing reporter, luminescence, 30-36 h; Potency, µM (top dose mostly 46.1 µM), hits mostly activators; hit rate 2.8% among 210,000; also: nearly all actives have a fitted effect of over 55% in size
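HEK293 cells carry an SMN2 […]–luciferase reporter in which exon 7 inclusion puts luciferase in frame. Cells were plated 10-12 h before compound addition, then incubated 30-36 h at 37C. ONE-Glo luminescence was read; sodium butyrate at 4.5 mM final served as control.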
NPC1 promoter act – qHTS Assay for NPC1 Promoter Activators. hit rate 2.4% among 320,000. Potency, µM (highest dose often 9.22 µM), usual class: activators. AID 485313, 2010. Huh7 NPC1 promoter luciferase reporter, 24 h; also: nearly all actives have a fitted effect of over 60% in size
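Compounds in DMSO were transferred onto Huh7 NPC1-luciferase reporter cells pre-incubated 2 h; after 24 h at 37 °C, Amplite reagent was dispensed and luminescence recorded 10 min later.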
ELG1 DNA repair – qHTS screen for small molecules that inhibit ELG1-dependent DNA repair in human embryonic kidney (HEK293T) cells expressing luciferase-tagged ELG1 | HEK293T ELG1-luciferase reporter, luminescence, 16 h; DNA damage induced by 5-fluorouridine | Potency, µM (titrated, usually from 46.1 µM), hits mostly inhibitors | hit rate 2.3% among 330,000 | AID 504467, 2011; also: nearly all actives have a fitted effect of over 55% in size
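Reporter activity after DNA damage by 5-fluorouridine is monitored. Compound-treated cells incubate 16 hr at 37 °C, then ONE-Glo is added for 30 min before luminescence reading.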
FLuc counter – qHTS profiling assay for firefly luciferase inhibitor/activator using purifed enzyme and Km concentrations of substrates (counterscreen for miR-21 project); purified FLuc, Km substrates, luminescence inhibition; AID 588342, 2011; hit rate 6.9% among 360,000; Luciferin 4-monooxygenase (Photinus pyralis), P08659; Potency, µM (top dose mostly 57.5 µM), actives largely listed as inhibitors; also: nearly all actives have a fitted effect of over 55% in size
Target sequence (P08659 whole entry, looked up): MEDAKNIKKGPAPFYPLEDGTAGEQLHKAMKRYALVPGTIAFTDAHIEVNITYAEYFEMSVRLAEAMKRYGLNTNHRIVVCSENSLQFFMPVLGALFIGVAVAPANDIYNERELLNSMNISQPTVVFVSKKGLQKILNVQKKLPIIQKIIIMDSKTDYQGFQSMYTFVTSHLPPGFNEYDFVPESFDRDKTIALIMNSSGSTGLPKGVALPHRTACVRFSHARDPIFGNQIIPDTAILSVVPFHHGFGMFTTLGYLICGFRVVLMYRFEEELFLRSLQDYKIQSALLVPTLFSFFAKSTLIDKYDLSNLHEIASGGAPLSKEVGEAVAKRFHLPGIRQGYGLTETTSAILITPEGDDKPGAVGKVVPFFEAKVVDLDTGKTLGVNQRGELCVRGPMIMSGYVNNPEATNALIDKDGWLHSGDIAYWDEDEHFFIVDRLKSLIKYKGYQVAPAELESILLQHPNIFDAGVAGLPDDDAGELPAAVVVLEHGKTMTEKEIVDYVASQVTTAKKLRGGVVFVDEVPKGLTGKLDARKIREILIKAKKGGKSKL
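Biochemical qHTS of compounds, final roughly 60 µM downward over six points, against 10 nM purified firefly luciferase using Km concentrations of substrates (10 uM D-luciferin, 10 uM ATP) in Tris acetate pH 7.5 buffer; luminescence output.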
Rab9 promoter act – qHTS Assay for Rab9 Promoter Activators; Potency, µM (doses to about 9.22 µM), usual class: activators; hit rate 2.8% among 320,000; Huh7 Rab9 promoter-luciferase reporter, luminescence, 24 h; also: nearly all actives have a fitted effect of over 60% in size
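Huh7 cells stably carrying a Rab9 promoter-luciferase reporter, 1500 cells per well in OP-MEM I with 10% FBS, treated with compound 24 hours at 37C. Luciferase activity read by luminescence after 10 minutes with Amplite reagent.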
ELG1 genotox – qHTS screen for small molecules that induce genotoxicity in human embryonic kidney (HEK293T) cells expressing luciferase-tagged ELG1; HEK293T ELG1-luciferase reporter, luminescence, 16 h; Potency, µM (top dose mostly 46 µM), usual class: activators; hit rate 1.3% among 330,000; also: nearly all actives have a fitted effect of over 60% in size
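HEK293T cells expressing luciferase-tagged ELG1 were treated with compound or DMSO for 16 hr at 37°C. Luciferase activity was then read after 30 min with ONE-Glo at room temperature; rising signal flags genetic stress.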
Hits are given with their value; n = inactive; u = inconclusive; x = no result shown; [ ] = remark or other dose. In the library only some 9.4% were active in any assay of this set; here they are far more common. Calls follow the shape of the dose curve; as a rule, active = well fitted curve in the direction sought with a large enough effect; inconclusive = small, poorly fitted or top-dose-only effect, or another doubt; inactive = no such curve, though single readings can be large; an effect the other way counts as inactive or inconclusive.

SMILES	SMN2 splice enh	NPC1 promoter act	ELG1 DNA repair	FLuc counter	Rab9 promoter act	ELG1 genotox
CC[C@@H](CS(=O)(=O)O)[N+](=O)[O-]	n[9.22 µM]	x	x	x	x	x
CCOC(=O)/C=C/c1cnn(-c2ccccc2)c1	x	u	u	15µM	u	u
CCOC(=O)C1CCN(C(=O)CNC(=O)c2nn(-c3ccc(OC)cc3OC)c(=O)c3ccccc23)CC1	x	n	u	9.5µM	n	n
Cc1ccc2[nH]c(-c3ccccc3)cc(=O)c2c1	11µM	u	u	1.7µM	u	u
COc1ccc(OC)c(/C=N/NC(=O)c2cnccn2)c1	x	n	n	n	n	n
Cc1cc(C)nc(Nc2n[nH]c(COc3ccc(Cl)cc3)n2)n1	n	n	n	n	n	n
CCOC(=O)CNC(=O)c1cc(-c2ccc3c(c2)OCCO3)oc1C	n	n	u	9.53µM	n	u
Cc1c(C(=O)NCc2ccc3c(c2)OCO3)oc2ccc(S(=O)(=O)N3CCCCC3)cc12	n	n	u	n	n	n
COc1cccc(C(=O)Nc2nnc(S(=O)(=O)N3CCCc4ccccc43)s2)c1	x	x	x	n	x	x
Cc1nnc(SCC(=O)N2CC(=O)Nc3ccccc32)s1	n	n	n	n	n	n
COc1cc(OC)cc(C(=O)N[C@H](C(=O)OCC(=O)N2CCc3ccccc32)C(C)C)c1	n	n	n	15.1µM	n	n
Cc1cc2cc(CCNC(=O)c3c(-c4ccccc4Cl)noc3C)c(=O)[nH]c2cc1C	n	n	13µM	n	n	n
Cc1ccc(NC(=O)c2ccc3c(=O)n4c(nc3c2)CCCCC4)cc1F	x	n	n	u	n	n
C=CCn1c(C)cc(-c2csc(N)n2)c1C	u	n	n	u	n	n
O=C(NC1CC1)c1sc2cc(Cl)ccc2c1Cl	x	u	u	6.7µM	u	u
O=C(O)c1ccc(CS(=O)c2cccc(C(F)(F)F)c2)o1 (stereo not given)	n	n	10µM	n	n	n
CCC(C)c1ccc(NC(=O)c2cccs2)cc1 (stereo not given)	7.9µM	0.4µM	u	0.67µM	0.45µM	0.73µM
CCOc1cc(/C=C(/C#N)c2nc3ccccc3[nH]2)ccc1OCc1ccc(C(=O)O)o1	n	n	n	u	x	n
COCCN(Cc1cc2cc(C)c(C)cc2nc1Cl)C(=O)Nc1ccccc1	n	n	u	n	n	n
COc1ccc(Cc2nc3ccc(C(=O)N4CCCN(C=O)CC4)cc3o2)cc1	x	n	n	n	n	n
Cc1ccc(NC(=O)CN2C(=O)NC(C)(c3ccc4c(c3)OCO4)C2=O)cc1 (stereo not given)	x	x	n	x	x	n
COC(=O)c1sccc1NC(=O)Nc1ccc(F)cc1F	x	n	u	21µM	n	n
CCOC(=O)Cn1cc(Cl)cc(C(=O)Nc2ccccc2)c1=O	x	n	n	17µM	n[1.84 µM]	n
Cc1cc(C(=O)COC(=O)Cc2n[nH]c(=O)c3ccccc23)c(C)n1-c1cccc(C(F)(F)F)c1	n	n	23µM	n	n	n
COc1ccc(N2CCN(c3ncnc4scc(-c5ccccc5)c34)CC2)cc1	x	n	16µM	n	n	n
SMILES	SMN2 splice enh	NPC1 promoter act	ELG1 DNA repair	FLuc counter	Rab9 promoter act	ELG1 genotox
CCOC(=O)CSc1nc2cc(OC)ccc2cc1C#N	11.2µM	0.794µM	u	u	1.26µM	0.82µM
CCOC(=O)c1c(C)[nH]c(C(=O)COC(=O)CNC(=O)c2ccc(Br)cc2)c1C	n	n	u	n	n	n
COc1cccc(CN2C(=O)c3ccccc3Sc3ccc(C(=O)NCCc4ccc(Cl)cc4)cc32)c1	n	x	x	n	x	x
O=C(Nc1ncccc1Cl)C1COc2ccccc2O1 (stereo not given)	n	n	u	16.9µM	n	u
CC(=O)Nc1cccc(Oc2ccc3c(c2)C(=O)NC3=O)c1	x	n	u	11µM	n	u
COc1ccc(/C=C/C(=O)Nc2ccccc2)cc1OC	13µM	u	u	13µM	3.2µM	u
CC(CNC(=O)Cc1ccc(NC(=O)N2CCSc3ncccc32)cc1)c1ccccc1 (stereo not given)	x	x	x	n	x	x
O=C(Nc1ccccn1)c1ccc2nc(-c3ccccc3)c(-c3ccccc3)nc2c1	u	n	n	n	n	n
CCOC(=O)N1CCc2c(sc3c2c(=O)n(CCc2ccccc2)c(=O)n3Cc2cc(C)ccc2C)C1	n	x	x	n	x	x
COc1ccccc1/C=N/NC(=O)c1csc(C)c1C	n	n	u	3.4µM	n	n
Cc1ccc(-c2cc(C(=O)N3CC(C)OC(C)C3)c3ccccc3n2)o1 (stereo not given)	x	n	n	11µM	n	n
COc1ccc(Cl)cc1NC(=O)Nc1cc(C)on1	x	1.4µM	u	6µM	0.5µM	1.3µM
COc1ccc(C2=C(C(C)=O)Sc3nnc(-c4ccc(C)cc4)n3N2C(C)=O)cc1OC	x	x	x	n	x	x
CN(C)N=Nc1ccc(-c2cn(Cc3ccccc3)cn2)cc1	x	2.82µM	u	19µM	u	u
COc1ccc(OCc2csc(N)n2)cc1	13µM	u	u	u	2.8µM	u
CCOc1cc(CN2CCN(c3cccc(C(F)(F)F)c3)CC2)ccc1OC	n	n	26µM	n	n	n
Cc1nc2ccc(NC(=O)c3cccs3)cc2c(=O)n1Cc1ccc(Cl)cc1	n	n	7.3µM	n	n	n
CN=c1scc(-c2ccc([N+](=O)[O-])cc2)n1/N=C/c1ccco1	x	u	u	u	0.398µM	u
COc1ccc(-c2noc(CCC(=O)O)n2)cc1	n	n	u	n	n	n
COC(=O)c1sccc1NC(=O)Nc1ccc(C(C)=O)cc1	x	n	u	2.1µM	n	18µM
Cc1ccc2nc(SCC(=O)Nc3cc(C)on3)[nH]c2c1	n	n	n	n	n	n
CSc1ccc(C2Nc3cccc4cccc(c34)N2)cc1	x	u	n	21µM	n	n
Cc1ccc2cc(NC(=O)c3ccccc3)ccc2n1	x	0.56µM	u	1.9µM	0.4µM	1.8µM
CONC(=O)C1CCN(C(=O)OCc2ccccc2)CC1	7.94µM	u	n	n	u	n
CSCC[C@@H](C(=O)O)N(C)C	n[9.22 µM]	x	x	x	x	x
SMILES	SMN2 splice enh	NPC1 promoter act	ELG1 DNA repair	FLuc counter	Rab9 promoter act	ELG1 genotox
O=C(c1ccccc1Cl)N1CCCCC1CCN1CCCCC1 (stereo not given)	n	x	x	n	x	x
COc1cccc(N2CCN(C(=O)c3ccc4c(Cl)c5c(nc4c3)CCCC5)CC2)c1	n	x	x	n	x	x
N=C(N)SCCSC(=N)N	n[9.22 µM]	x	x	x	x	x
CCC(CC)C(=O)Nc1cccc(C(=O)NCCc2ccccc2)c1	n	n	u	u	n	n
Cc1cc2cc(CN(Cc3cccs3)C(=S)NCc3ccco3)c(=O)[nH]c2cc1C	n[1.84 µM]	n	21µM	n	n	n
O=C1c2cccc3cccc(c23)C(=O)N1CCN1CCN(CC(O)COc2ccc3ccccc3c2)CC1 (stereo not given)	n	n	9.2µM	n	n	n

Screening data as filed in PubChem.
